Most compounds without a hit are left out; they make up all but 5.4% or so of the library.
PP1 counter = counter-screen for PP5 inhibitors: inhibitors of human PP1-alpha. P62136. purified PP1alpha, OMFP fluorescence. inhibition, % at 6.7 µM. 320,000 compounds, 0.9% hits. AID 2235;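 active = inhibition above the mean inhibition of all tested compounds plus 3 SD, computed separately for each screening campaign, cut at about 15% in these data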
Target sequence (P62136 whole entry, looked up): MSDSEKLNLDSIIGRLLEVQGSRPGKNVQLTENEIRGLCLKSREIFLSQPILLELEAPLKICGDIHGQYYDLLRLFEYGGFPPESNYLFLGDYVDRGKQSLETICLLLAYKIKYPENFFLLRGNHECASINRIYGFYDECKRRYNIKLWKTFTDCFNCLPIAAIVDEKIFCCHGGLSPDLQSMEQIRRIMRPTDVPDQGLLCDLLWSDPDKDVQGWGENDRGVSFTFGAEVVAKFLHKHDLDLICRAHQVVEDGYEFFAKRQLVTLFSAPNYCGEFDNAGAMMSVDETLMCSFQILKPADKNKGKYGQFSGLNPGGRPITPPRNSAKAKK
CSC inhib = blocks cancer stem cells; inhibition, % at 7.5 µM; AID 2717; 300,000 compounds, 1.1% hits; cancer stem cell-like cells viability, luminescence; in the data active = inhibition above about 75%; inconclusive = no clear call, values can overlap the other calls; tested in HMLE shEcad cells
PP5 primary = blocks human protein phosphatase 5 activity. inhibition, % at 6.7 µM. purified PP5c, OMFP substrate fluorescence. P53041. 320,000 compounds, 0.18% hits;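 active = inhibition above the campaign's mean inhibition across all tested compounds plus 3 SD, cut at about 9.5% in these data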
Calb FLC = affects C. albicans growth with fluconazole | growth inhibition, % (test concentration not listed) | C. albicans CaCi-2 (fluconazole-resistant clinical isolate) + fluconazole, Alamar Blue growth, 48 h | 300,000 compounds, 0.57% hits;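 active = growth inhibition above about 58% in most replicates, limit read from the data, passing the limit was not always enough; inconclusive = exactly half the replicates above a set limit; inactive = most replicates below a set limit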;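 also: all wells also contain fluconazole at 8 µg/ml as a sub-toxic cotreatment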
ALR inh = inhibitors of human sulfhydryl oxidase ALR; P55789; purified ALR, DTT oxidation, H2O2 HRP-luminol luminescence; inhibition, % (no concentration beside the values); 290,000 compounds, 3.8% hits; AID 485317;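 active = mean replicate inhibition above about 79%, with every replicate also reaching it, limit read from the data; inconclusive = only one of the two criteria met; inactive = mean below limit and not every replicate reaching it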
Target sequence (P55789 whole entry, looked up): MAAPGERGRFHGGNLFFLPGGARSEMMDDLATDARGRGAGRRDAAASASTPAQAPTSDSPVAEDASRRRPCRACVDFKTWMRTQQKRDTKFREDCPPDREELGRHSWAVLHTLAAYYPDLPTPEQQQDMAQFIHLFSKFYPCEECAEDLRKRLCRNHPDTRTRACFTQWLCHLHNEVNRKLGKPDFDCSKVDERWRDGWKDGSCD
A number is an active result; – = inactive; ? = inconclusive; · = no result shown.

SMILES | PP1 counter | CSC inhib | PP5 primary | Calb FLC | ALR inh
Cc1ccccc1NC(=O)NNC(=O)c1ccc2ccccc2c1O | – | – | – | – | –
COc1ccc(CNC(=O)C2CC(=O)N(C3CCCCC3)C2)cc1 (stereo not given) | – | – | – | – | –
C=CCN1c2ccccc2[C@]23C[C@@H](C(=O)OC)N(C(C)=O)C2=NC(C(=O)OC)=C(C(=O)OC)[C@H]13 | – | – | – | – | –
Cc1ccc(S(=O)(=O)c2c(N)n(CCN3CCOCC3)c3nc4ccccc4nc23)cc1C | – | – | – | – | –
Cc1cc(N2CCN(C3CCCCC3)CC2)n2nc(C)nc2n1 | – | – | – | – | –
Cc1ccc(C2C(C(=O)c3cc4ccccc4o3)=C(O)C(=O)N2c2cc(C)on2)cc1 (stereo not given) | 21.6 | – | – | – | 97.9
CCC(CC)c1nnc(NC(=O)c2cc([N+](=O)[O-])ccc2N2CCCCC2)s1 | – | – | – | – | –
O=C(Cn1cnc2ccccc2c1=O)Nc1nc2ccccc2s1 | – | – | – | – | –
CCCC[C@@H](CN[C@H](C)CNC)NCC1CCC(C(C)(C)C)CC1 (stereo not given in full) | – | 126 | – | – | –
Cc1ccccc1N1CCN(CCN2C(=O)CC(=C3c4ccccc4-c4ccccc43)C2=O)CC1 | – | – | – | 89.9 | –
Cc1ccccc1-c1cc2c(nn1)-c1ccccc1C2=O | – | 107.9 | – | – | –
Cc1cc(NC(=O)CCC(=O)N(CC(=O)NCC2CCCO2)Cc2ccc(F)cc2)no1 (stereo not given) | – | – | – | – | –
Cc1cnc(C(=O)OCC(=O)N=c2sccn2Cc2ccccc2Cl)cn1 | – | – | – | – | –
COc1cc(OC)cc(C(=O)Nc2cc(C)nn2-c2ccccc2)c1 | – | · | – | – | ·
COc1cccc(NC(=O)CN2CCSc3ccccc32)c1 | – | – | – | – | 99.6
Cc1csc2nc(CSc3ccc(Cl)cc3)cn12 | – | – | – | – | 92
C/C(CCc1ccccc1)=N\NC(=S)NCCc1ccccc1 | – | – | – | – | –
Cc1ccc(-n2c(SCC(=O)Nc3cc(C)on3)nc3c([nH]c4ccccc43)c2=O)cc1 | – | – | – | – | –
O=C(O)c1ccc(N/N=C/C2=Cc3ccccc3OC2)cc1 | – | – | – | – | 98.5
C/C(=N\NC(=O)c1cc(Cl)ccc1O)c1ccc(Br)s1 | – | 103 | – | – | –
O=C(Cc1ccc(Br)cc1)Nc1ccc(S(=O)(=O)Nc2ncccn2)cc1 | – | – | – | – | –
Cc1ccc(C(=O)NCCc2nnc3ccc(SCC(=O)Nc4ccccc4F)nn23)cc1 | – | – | – | – | 97.3
CN(C)c1ccc(CN(C(=O)c2ccccc2Br)C2CCS(=O)(=O)C2)cc1 (stereo not given) | – | – | – | – | 96
Cc1nonc1CN(C)C(=O)CC1C(=O)NCCN1Cc1ccccc1F (stereo not given) | · | – | · | – | –
CC(=O)N1[C@H](Cc2ccccc2)C=C[C@]1(C)C(=O)NCc1ccc(C)o1 | – | – | – | – | –
SMILES | PP1 counter | CSC inhib | PP5 primary | Calb FLC | ALR inh
C=CCn1c(SCC(=O)c2ccc(O)c(O)c2)nnc1-c1cccc(Cl)c1 | – | – | – | · | 98
COc1ccc(NC(=O)CSCC(=O)N(C)Cc2c(F)cccc2Cl)cc1 | – | – | – | – | –
CC(=O)NCCc1cnc[nH]1 | – | – | – | – | –
COc1ccc(S(=O)(=O)N(CC(=O)NCc2ccco2)C2CCCCC2)cc1OC | – | – | – | – | –
Cc1ccc(C(=O)/C=C/c2ccco2)c(O)c1 | – | – | – | – | 98
S=C(NCCCN1CCOCC1)N1CCN(c2nc(-c3ccccc3)cs2)CC1 | – | – | – | – | ·
COc1ccc(OC)c(/C=N\NC(=O)c2ccc(-c3ccccc3)cc2)c1 | · | – | · | – | –
O=S1(=O)c2ccccc2N=NN1Cc1cc(Cl)cc(Cl)c1 | – | – | – | – | 99
Cn1c(-c2ccc(F)cc2)cnc1NCc1ccc(F)cc1 | – | – | – | – | 91.3
CC(=O)c1cccc(S(=O)(=O)N2CCC(c3nc4ccccc4[nH]3)CC2)c1 | – | – | – | – | –
COc1cc(/C=N/N2CCN(Cc3ccc(C)cc3)CC2)cc(OC)c1O | – | · | – | – | 99
Cc1ccc2nc(CSc3nnc(Nc4ccccc4F)s3)cc(=O)n2c1 | – | · | – | – | –
O=[N+]([O-])c1ccc(CNc2ccc(F)cc2)s1 | – | – | – | – | 98.7
O=C(NCC(c1ccco1)N1CCc2ccccc21)c1ccccc1Br (stereo not given) | – | – | – | – | –
O=C(N=Nc1c(O)[nH]c2ccccc12)c1cc(NS(=O)(=O)c2cccs2)cc(NS(=O)(=O)c2cccs2)c1 | 16.4 | – | – | – | –
Cc1cc2oc3cc(NCCC4CCCN4C)ccc3c(=O)c2cc1C (stereo not given) | – | 103.0 | – | – | 90.8
Cc1ccc(NC(NC(=O)c2cccs2)C(Cl)(Cl)Cl)cc1C (stereo not given) | – | – | – | – | –
Cc1nc(N2CCCCC2)c2c(C)c(C(=O)Nc3ccccc3C(F)(F)F)sc2n1 | – | 77.1 | – | – | –
C(=C\c1nc(N2CCCCCC2)c2ccccc2n1)/c1ccccc1 | – | 79.0 | – | – | –
Cc1ccc(NC(=O)c2ccccc2N(C)S(C)(=O)=O)cc1C | – | – | – | – | –
CSC1=NCCN1C(=O)c1ccco1 | – | – | – | – | –
Cc1cc(C)c(S(=O)(=O)Nc2ccc(O)cc2)cc1C | – | – | – | – | 99
Cc1nc(C(=O)Nc2cc(Cl)ccc2Cl)nn1-c1cc(OC(C)C)c(Cl)cc1Cl | – | – | – | – | –
CC(=O)NC(c1ccccc1)c1cc(Cl)c2cccnc2c1O (stereo not given) | – | 104 | – | 105 | –
CN(C)c1ncc(C2=C(Cl)C(=O)C(N3CCCC3)=C(Cl)C2=O)s1 | 17 | – | – | – | ·
SMILES | PP1 counter | CSC inhib | PP5 primary | Calb FLC | ALR inh
O=C(NCc1cccnc1)C1CC(=O)N(c2ccc(Cl)cc2)C1 (stereo not given) | – | – | – | – | –
COc1ccc(-c2nn(-c3ccccc3)cc2C(=O)N(C)C)cc1 | – | – | – | – | –
COc1cc(/C=N/Nc2ccc(C(=O)O)cc2)cc(OC)c1OC | – | – | – | – | –
CSc1nc(N)nc(C(C)C)n1 | – | – | – | – | –
O=[N+]([O-])c1ccc(-c2nc(C(Cl)Cl)c3ccccc3n2)cc1 | – | 97 | – | – | –
Nc1ccc(S(=O)(=O)NNC(=O)C(=O)NNc2ccccc2)cc1 | – | – | – | 106 | ·
Cc1cc(C)nc(NCC(O)CNc2ccccc2C)n1 (stereo not given) | – | – | – | – | 98
Cc1ccc(NC(=O)NNC(=O)c2cc3ccccc3cc2O)c(C)c1 | – | – | – | 82 | –
CCc1ccc(Nc2nnc(SCC(=O)NC(=O)CN3CCCC3=O)s2)cc1 | – | · | – | · | –
